What was measured:
Experiment in all cases: DAPPL (digital affinity profiling via proximity ligation, sequencing); 10 mM Tris-HCl pH 7.5, 50 mM NaCl, 1 mM DTT, 4% glycerol, room temperature, 30 min; GST-TFs on glutathione beads, 16-mer random dsDNA library, 0.1% formaldehyde crosslink after washing; high values mean tight binding
[1] = target: T1, FLI1 (Homo sapiens, UniProt Q01543 1-452); conditions: protein: recombinant; tags: N-terminal GST; dsDNA, one strand shown
T1 sequence: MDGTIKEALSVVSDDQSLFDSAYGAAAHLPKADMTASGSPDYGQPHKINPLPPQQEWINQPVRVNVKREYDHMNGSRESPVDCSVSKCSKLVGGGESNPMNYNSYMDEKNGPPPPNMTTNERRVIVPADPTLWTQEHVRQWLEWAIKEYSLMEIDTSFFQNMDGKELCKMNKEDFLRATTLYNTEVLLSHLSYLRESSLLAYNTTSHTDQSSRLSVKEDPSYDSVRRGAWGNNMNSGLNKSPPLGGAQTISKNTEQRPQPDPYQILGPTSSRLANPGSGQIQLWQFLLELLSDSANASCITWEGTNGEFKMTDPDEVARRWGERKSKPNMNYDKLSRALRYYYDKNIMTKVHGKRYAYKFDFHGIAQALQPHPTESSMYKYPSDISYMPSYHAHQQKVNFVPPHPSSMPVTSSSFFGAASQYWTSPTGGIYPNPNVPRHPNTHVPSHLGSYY
How it was run: (§1)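 GST fusions of human transcription factors were expressed in yeast and captured with glutathione beads. Once given DNA barcodes and pooled alongside a tag-only sample, they were incubated for 30 min at room temperature with 200 nmole of a random double-stranded 16-mer DNA library in Tris/NaCl/DTT/glycerol buffer, then washed, crosslinked (0.1% formaldehyde), proximity-ligated, PCR-amplified and sequenced on an Illumina NextSeq500. The binding signal of each hexamer is its read frequency for a factor divided by its frequency for the tag-only sample.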

[2] = target: T2, ELK1 (Homo sapiens, UniProt P19419 1-428); conditions: protein: recombinant; tags: N-terminal GST; dsDNA, one strand shown
T2 sequence: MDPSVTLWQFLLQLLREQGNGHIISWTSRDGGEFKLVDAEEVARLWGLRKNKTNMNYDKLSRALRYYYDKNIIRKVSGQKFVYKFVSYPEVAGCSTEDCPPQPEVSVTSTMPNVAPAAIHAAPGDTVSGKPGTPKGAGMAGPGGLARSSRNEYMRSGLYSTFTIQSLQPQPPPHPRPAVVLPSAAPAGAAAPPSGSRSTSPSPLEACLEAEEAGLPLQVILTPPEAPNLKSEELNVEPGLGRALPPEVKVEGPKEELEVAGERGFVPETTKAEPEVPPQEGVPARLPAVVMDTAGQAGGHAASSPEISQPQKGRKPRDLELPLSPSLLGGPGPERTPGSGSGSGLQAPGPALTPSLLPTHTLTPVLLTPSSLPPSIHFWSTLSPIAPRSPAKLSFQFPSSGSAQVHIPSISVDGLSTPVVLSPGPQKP
How it was run: as §1

[3] = target: T3, GABPA (Homo sapiens, UniProt Q06546 1-454); conditions: protein: recombinant; tags: N-terminal GST; dsDNA, one strand shown
T3 sequence: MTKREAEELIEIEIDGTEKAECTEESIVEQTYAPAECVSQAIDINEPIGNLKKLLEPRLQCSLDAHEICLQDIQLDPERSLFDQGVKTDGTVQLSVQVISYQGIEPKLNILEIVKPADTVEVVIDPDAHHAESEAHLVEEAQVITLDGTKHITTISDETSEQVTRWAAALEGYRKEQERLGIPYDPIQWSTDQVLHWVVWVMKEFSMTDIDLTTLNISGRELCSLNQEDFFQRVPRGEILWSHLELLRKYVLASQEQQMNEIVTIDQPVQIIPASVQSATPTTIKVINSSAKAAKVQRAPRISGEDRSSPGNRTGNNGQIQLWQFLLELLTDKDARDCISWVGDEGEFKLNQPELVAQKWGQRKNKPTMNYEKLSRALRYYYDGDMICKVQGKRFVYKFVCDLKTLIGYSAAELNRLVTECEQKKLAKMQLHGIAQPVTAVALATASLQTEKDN
How it was run: as §1

[4] = target: T4, ERG (Homo sapiens, UniProt P11308 1-479); conditions: protein: recombinant; tags: N-terminal GST; dsDNA, one strand shown
T4 sequence: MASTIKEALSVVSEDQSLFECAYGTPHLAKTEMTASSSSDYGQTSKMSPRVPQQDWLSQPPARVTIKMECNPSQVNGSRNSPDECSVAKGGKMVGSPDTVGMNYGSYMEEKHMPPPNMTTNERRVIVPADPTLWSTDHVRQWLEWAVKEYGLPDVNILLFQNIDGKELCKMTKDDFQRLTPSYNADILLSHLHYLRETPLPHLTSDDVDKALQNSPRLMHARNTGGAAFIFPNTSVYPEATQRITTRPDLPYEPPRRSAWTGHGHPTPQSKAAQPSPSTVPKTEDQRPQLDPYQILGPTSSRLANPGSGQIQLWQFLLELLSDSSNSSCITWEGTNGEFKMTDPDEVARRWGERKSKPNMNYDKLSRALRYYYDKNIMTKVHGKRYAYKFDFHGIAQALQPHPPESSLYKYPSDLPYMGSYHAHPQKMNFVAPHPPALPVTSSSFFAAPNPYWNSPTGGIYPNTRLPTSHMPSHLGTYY
How it was run: as §1

[5] = target: ELF1 (Homo sapiens, UniProt P32519 1-619); conditions: protein: recombinant; tags: N-terminal GST; dsDNA, one strand shown
Sequence of ELF1 (P32519 whole entry): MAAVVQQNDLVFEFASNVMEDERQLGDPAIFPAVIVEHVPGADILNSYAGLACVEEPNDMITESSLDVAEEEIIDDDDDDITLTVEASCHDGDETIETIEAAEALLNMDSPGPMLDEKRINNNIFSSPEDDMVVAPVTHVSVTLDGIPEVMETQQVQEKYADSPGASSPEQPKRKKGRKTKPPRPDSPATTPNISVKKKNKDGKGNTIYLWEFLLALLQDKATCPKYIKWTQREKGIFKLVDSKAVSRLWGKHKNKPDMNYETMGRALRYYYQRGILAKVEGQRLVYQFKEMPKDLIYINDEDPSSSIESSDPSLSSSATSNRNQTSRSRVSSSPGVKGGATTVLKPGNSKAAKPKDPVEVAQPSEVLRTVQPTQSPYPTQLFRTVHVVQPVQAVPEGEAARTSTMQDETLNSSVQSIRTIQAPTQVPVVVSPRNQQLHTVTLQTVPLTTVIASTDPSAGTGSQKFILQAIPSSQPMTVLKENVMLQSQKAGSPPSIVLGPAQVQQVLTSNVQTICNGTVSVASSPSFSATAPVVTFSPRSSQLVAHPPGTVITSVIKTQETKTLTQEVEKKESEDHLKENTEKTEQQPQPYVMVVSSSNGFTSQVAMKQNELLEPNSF
How it was run: as §1

[6] = target: T5, EHF (Homo sapiens, UniProt Q9NZC4 1-300); conditions: protein: recombinant; tags: N-terminal GST; dsDNA, one strand shown
T5 sequence: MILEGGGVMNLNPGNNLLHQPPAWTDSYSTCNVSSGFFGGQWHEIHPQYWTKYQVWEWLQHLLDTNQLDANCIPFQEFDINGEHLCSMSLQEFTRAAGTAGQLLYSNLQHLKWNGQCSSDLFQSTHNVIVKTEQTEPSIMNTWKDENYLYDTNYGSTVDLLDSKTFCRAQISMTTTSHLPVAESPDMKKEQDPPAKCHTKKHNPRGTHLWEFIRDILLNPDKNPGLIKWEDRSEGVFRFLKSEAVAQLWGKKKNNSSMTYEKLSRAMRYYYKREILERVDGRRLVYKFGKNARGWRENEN
How it was run: as §1

[7] = target: SPI1 (Homo sapiens, UniProt P17947 1-270); conditions: protein: recombinant; tags: N-terminal GST; dsDNA, one strand shown
How it was run: as §1

[8] = target: SPIB (Homo sapiens, UniProt Q01892 1-262); conditions: protein: recombinant; tags: N-terminal GST; dsDNA, one strand shown
Sequence of SPIB (Q01892 whole entry): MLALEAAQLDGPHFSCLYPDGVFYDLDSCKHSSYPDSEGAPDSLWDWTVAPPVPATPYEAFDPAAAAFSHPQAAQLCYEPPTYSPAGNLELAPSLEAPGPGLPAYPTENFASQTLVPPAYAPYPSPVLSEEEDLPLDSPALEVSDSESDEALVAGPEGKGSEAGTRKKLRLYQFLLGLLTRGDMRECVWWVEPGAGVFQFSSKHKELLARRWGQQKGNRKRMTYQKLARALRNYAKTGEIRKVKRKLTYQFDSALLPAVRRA
How it was run: as §1

[9] = target: T6, ELK3 (Homo sapiens, UniProt P41970 1-407); conditions: protein: recombinant; tags: N-terminal GST; dsDNA, one strand shown
T6 sequence: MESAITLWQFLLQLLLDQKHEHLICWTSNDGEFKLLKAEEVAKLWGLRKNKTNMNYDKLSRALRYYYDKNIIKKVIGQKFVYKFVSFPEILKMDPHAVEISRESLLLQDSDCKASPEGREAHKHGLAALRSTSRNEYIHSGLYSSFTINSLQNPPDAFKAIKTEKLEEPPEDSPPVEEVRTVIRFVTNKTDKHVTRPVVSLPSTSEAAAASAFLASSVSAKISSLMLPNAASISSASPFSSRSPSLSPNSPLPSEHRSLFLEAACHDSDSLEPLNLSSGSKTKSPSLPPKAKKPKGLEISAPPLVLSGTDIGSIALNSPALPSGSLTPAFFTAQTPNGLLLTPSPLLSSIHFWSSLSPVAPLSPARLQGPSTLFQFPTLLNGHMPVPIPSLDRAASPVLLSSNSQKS
How it was run: as §1

[10] = target: T7, FEV (Homo sapiens, UniProt Q99581 1-238); conditions: protein: recombinant; tags: N-terminal GST; dsDNA, one strand shown
T7 sequence: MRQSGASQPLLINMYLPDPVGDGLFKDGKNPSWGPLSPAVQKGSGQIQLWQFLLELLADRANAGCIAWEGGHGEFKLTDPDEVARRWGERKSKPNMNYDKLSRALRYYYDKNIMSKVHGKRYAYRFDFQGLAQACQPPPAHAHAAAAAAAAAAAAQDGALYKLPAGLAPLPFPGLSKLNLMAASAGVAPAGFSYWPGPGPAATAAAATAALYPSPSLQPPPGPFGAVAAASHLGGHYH
How it was run: as §1

[11] = target: ETV5 (Homo sapiens, UniProt P41161 1-510); conditions: protein: recombinant; tags: N-terminal GST; dsDNA, one strand shown
Sequence of ETV5 (P41161 whole entry): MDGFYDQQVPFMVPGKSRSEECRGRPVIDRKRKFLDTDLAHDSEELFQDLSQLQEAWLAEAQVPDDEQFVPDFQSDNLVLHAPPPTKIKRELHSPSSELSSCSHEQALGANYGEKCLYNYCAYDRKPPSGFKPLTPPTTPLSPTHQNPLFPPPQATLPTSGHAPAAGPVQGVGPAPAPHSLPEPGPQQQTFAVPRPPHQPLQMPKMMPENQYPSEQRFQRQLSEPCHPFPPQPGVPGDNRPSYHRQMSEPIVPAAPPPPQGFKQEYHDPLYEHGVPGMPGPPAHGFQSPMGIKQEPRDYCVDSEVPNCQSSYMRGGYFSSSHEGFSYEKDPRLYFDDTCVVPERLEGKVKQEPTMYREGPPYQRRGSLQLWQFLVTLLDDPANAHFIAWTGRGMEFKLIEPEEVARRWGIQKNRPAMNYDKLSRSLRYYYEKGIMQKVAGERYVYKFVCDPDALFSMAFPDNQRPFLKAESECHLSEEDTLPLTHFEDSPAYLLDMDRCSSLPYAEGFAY
How it was run: as §1

[12] = target: HSF1 (Homo sapiens, UniProt Q00613 1-529); conditions: protein: recombinant; tags: N-terminal GST; chain copies: 3; dsDNA, one strand shown
Sequence of HSF1 (Q00613 whole entry): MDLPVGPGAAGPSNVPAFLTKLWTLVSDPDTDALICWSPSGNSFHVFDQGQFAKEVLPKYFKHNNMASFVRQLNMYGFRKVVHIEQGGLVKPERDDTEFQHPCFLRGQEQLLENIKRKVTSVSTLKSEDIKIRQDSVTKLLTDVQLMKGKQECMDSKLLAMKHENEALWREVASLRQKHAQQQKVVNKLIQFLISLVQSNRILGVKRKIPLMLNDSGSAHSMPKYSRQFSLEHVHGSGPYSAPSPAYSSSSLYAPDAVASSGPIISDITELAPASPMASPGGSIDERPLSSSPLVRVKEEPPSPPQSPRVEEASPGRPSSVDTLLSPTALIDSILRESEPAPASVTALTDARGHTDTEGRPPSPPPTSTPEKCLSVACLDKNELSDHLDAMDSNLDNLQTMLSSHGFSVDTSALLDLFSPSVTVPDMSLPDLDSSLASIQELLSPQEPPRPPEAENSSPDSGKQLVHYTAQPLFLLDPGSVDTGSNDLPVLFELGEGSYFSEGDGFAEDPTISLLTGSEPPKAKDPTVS
How it was run: as §1

[13] = target: T8, SPIC (Homo sapiens, UniProt Q8N5J4 1-248); conditions: protein: recombinant; tags: N-terminal GST; dsDNA, one strand shown
T8 sequence: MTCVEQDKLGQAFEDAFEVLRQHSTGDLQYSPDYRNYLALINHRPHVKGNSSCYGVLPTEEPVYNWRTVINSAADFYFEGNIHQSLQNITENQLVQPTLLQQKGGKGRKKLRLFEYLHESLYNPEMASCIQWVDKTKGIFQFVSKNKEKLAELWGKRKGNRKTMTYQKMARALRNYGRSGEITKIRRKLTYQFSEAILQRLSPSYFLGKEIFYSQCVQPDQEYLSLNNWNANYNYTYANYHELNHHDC
How it was run: as §1

[14] = target: ELF4 (Homo sapiens, UniProt Q99607 1-663); conditions: protein: recombinant; tags: N-terminal GST; dsDNA, one strand shown
Sequence of ELF4 (Q99607 whole entry): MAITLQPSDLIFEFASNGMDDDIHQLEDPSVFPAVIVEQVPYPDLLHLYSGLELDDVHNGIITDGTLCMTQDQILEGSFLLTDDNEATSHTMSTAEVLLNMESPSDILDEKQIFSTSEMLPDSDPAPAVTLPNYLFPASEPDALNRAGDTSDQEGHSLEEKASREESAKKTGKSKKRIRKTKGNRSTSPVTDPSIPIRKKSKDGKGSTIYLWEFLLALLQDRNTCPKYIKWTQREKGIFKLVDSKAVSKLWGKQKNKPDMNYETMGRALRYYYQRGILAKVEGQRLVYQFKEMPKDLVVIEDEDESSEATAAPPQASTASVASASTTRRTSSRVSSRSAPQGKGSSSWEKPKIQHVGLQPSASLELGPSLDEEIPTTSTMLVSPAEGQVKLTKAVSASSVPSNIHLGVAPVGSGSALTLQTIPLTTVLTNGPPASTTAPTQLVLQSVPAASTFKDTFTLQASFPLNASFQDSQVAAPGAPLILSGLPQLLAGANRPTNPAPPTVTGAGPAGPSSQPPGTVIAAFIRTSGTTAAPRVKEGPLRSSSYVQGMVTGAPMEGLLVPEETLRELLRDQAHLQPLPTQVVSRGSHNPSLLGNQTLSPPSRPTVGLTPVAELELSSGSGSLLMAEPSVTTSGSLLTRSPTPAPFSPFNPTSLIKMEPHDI
How it was run: as §1

[15] = target: T9, ELK4 (Homo sapiens, UniProt P28324-2 1-405); conditions: protein: recombinant; tags: N-terminal GST; dsDNA, one strand shown
T9 sequence: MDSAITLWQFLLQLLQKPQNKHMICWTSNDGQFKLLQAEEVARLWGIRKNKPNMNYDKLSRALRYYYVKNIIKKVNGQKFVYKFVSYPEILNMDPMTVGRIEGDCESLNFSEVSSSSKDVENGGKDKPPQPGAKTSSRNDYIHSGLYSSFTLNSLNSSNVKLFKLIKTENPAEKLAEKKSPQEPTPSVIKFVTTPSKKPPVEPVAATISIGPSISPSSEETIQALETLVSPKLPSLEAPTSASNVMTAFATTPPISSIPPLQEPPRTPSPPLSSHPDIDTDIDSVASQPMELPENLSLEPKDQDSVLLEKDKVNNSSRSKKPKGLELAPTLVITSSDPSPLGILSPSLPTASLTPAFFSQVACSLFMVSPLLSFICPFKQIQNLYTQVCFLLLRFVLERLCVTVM
How it was run: as §1

[16] = target: T10, ETV2 (Homo sapiens, UniProt O00321 1-342); conditions: protein: recombinant; tags: N-terminal GST; dsDNA, one strand shown
T10 sequence: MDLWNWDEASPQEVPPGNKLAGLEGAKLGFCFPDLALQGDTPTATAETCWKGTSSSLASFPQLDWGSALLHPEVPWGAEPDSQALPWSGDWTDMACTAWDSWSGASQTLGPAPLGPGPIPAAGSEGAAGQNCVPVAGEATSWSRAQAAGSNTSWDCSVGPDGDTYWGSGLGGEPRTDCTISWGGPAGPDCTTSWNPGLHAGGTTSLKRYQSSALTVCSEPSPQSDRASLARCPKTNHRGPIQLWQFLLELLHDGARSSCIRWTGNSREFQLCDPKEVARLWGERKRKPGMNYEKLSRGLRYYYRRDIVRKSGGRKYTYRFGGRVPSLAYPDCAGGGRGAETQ
How it was run: as §1

[17] = target: T11, ELF3 (Homo sapiens, UniProt P78545 1-371); conditions: protein: recombinant; tags: N-terminal GST; dsDNA, one strand shown
T11 sequence: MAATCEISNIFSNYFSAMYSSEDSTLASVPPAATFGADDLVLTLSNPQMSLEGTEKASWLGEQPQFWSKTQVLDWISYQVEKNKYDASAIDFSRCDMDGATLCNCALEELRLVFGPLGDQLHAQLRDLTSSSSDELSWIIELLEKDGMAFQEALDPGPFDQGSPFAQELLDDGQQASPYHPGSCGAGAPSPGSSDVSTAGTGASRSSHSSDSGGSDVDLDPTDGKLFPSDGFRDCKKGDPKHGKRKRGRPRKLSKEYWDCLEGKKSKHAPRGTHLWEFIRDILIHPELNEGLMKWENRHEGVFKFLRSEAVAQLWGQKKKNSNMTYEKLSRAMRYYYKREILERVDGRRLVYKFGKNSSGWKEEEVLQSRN
How it was run: as §1

[18] = target: CRX (Homo sapiens, UniProt O43186 1-299); conditions: protein: recombinant; tags: N-terminal GST; dsDNA, one strand shown
Sequence of CRX (O43186 whole entry): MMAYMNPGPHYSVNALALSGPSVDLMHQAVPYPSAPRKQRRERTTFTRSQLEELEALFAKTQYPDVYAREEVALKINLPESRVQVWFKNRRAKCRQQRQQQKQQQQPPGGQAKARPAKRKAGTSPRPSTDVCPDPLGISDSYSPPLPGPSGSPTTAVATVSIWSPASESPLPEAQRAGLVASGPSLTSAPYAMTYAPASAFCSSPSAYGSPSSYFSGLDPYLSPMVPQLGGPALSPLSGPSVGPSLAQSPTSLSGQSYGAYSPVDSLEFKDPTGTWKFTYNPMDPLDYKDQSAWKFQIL
How it was run: as §1

[19] = target: ETV1 (Homo sapiens, UniProt P50549 1-477); conditions: protein: recombinant; tags: N-terminal GST; dsDNA, one strand shown
Sequence of ETV1 (P50549 whole entry): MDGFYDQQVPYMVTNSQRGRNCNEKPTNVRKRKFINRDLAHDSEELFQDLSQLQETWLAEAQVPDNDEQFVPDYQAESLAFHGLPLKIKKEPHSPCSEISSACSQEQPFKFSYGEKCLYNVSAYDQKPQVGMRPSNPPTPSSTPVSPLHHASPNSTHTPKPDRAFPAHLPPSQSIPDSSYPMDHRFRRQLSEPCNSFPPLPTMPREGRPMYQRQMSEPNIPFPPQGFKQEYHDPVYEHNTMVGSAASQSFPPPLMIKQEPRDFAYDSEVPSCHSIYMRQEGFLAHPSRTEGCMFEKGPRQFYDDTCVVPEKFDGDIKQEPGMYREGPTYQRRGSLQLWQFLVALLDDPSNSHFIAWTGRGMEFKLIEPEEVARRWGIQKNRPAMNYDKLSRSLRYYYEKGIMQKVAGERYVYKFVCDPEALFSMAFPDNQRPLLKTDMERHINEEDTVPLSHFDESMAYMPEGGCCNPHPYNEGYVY
How it was run: as §1

ATTCGT
binding signal [1]: 1.24 fold enrichment (6-mer frequency, TF over GST control)
binding signal [2]: 1.24 fold enrichment (6-mer frequency, TF over GST control)
binding signal [3]: 1.05 fold enrichment (6-mer frequency, TF over GST control)
binding signal [4]: 1.15 fold enrichment (6-mer frequency, TF over GST control)
binding signal [5]: 1.17 fold enrichment (6-mer frequency, TF over GST control)
binding signal [6]: 1.08 fold enrichment (6-mer frequency, TF over GST control)
binding signal [7]: 1.11 fold enrichment (6-mer frequency, TF over GST control)
binding signal [8]: 1.27 fold enrichment (6-mer frequency, TF over GST control)
binding signal [9]: 1.08 fold enrichment (6-mer frequency, TF over GST control)
binding signal [10]: 1.12 fold enrichment (6-mer frequency, TF over GST control)
binding signal [11]: 1.19 fold enrichment (6-mer frequency, TF over GST control)
binding signal [12]: 1.27 fold enrichment (6-mer frequency, TF over GST control)
binding signal [13]: 1.25 fold enrichment (6-mer frequency, TF over GST control)
binding signal [14]: 1.24 fold enrichment (6-mer frequency, TF over GST control)
binding signal [15]: 1.11 fold enrichment (6-mer frequency, TF over GST control)
binding signal [16]: 1.16 fold enrichment (6-mer frequency, TF over GST control)
binding signal [17]: 1.37 fold enrichment (6-mer frequency, TF over GST control)
binding signal [18]: 1.28 fold enrichment (6-mer frequency, TF over GST control)
binding signal [19]: 1.14 fold enrichment (6-mer frequency, TF over GST control)

From paper PMC7862700, “An all-to-all approach to the identification of sequence-specific readers for epigenetic DNA modifications on cytosine”
